Screening data from PubChem BioAssay.
Shown are actives, neighbours in structure and some others; about 3.6% of the full set was active somewhere.
NPSR antag: antagonists of human neuropeptide S receptor cAMP signaling | Q6W5P4 | CHO-NPSR cells, cAMP TR-FRET, antagonist mode | Potency, µM (highest dose often 38.3 µM), for the others: top-dose activity change, negative = inhibition, most hits filed as inhibitors | 220,000 tested, 1% active | AID 1461; further: on the % scale 0 is the no-effect control and ±100 the full control effect; nearly all actives have a fitted effect of over 50% in size
Target sequence (Q6W5P4 whole entry, looked up): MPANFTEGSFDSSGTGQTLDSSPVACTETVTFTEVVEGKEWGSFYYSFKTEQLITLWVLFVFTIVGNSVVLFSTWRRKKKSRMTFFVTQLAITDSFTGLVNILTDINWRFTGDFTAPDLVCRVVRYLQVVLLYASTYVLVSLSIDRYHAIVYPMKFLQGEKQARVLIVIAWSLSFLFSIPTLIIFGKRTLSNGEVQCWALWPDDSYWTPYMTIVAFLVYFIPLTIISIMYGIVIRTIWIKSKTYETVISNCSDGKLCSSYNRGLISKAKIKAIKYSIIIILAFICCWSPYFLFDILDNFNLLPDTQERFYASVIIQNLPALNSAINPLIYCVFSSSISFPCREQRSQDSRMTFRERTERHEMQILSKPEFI
Sfp inh: inhibitors of Bacillus subtilis Sfp phosphopantetheinyl transferase | Q9F4F7 | AID 1490 | Potency, µM, without a hit: largest response in the series, negative = inhibition, most hits filed as inhibitors | Biochemical Sfp PPTase activity, qHTS | 310,000 tested, 3.5% active;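 further: the enzyme is Sfp with the accession as filed and its product quenches rhodamine fluorescence; 0% = enzyme reaction without inhibitor and -100% = no enzyme wells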
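Sfp 15 nM + cpd, 15 min RT; start w/ rhodamine-CoA 5 uM, BHQ-2-YbbR 12.5 uM (final); 50 mM Hepes pH 7.6, 10 mM MgCl2, 0.01% NP-40, 0.01% BSA; read 525/598 nm at 0 and 30 min.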
KAT2A inh: inhibitors of human GCN5L2 histone acetyltransferase; AID 504327; Potency, µM (top dose mostly 58.9 µM), inactives show at the top dose activity change, negative = inhibition, most hits filed as inhibitors; 390,000 tested, 0.21% active; GCN5L2 HAT assay, ThioGlo1 CoA-SH fluorescence; further: on the % scale 0 is the no-effect control and ±100 the full control effect
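qHTS, 1536-well. 20nM enzyme, pH 7.5 HEPES/EDTA/Tween-20 buffer; 15 min compound preinc., RT. Start: 75uM H3(1-25), 70uM AcCoA, 50uM ThioGlo1. Read Ex340/Em540 at t=0 (autofluorescence flag) and t=20 min.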
KDM4E inh: blocks human JMJD2E demethylase activity. 230,000 tested, 1.6% active. JMJD2E catalytic domain, FDH-coupled NADH fluorescence (FDH is formaldehyde dehydrogenase). B2RXH2. Potency, µM (top dose mostly 57.1 µM), inactives show at the highest dose activity change, negative = inhibition, actives largely listed as inhibitors; active means well fitted inhibition curve with a large enough effect, not every such curve was filed as active; inconclusive means small, poorly fitted or top-dose-only effect, or another doubt; inactive means no such curve, though single readings can be large or run the other way;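 further: 0% = wells with enzyme and -100% = buffer wells without enzyme; nearly all actives have a fitted effect of over 50% in size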
Target sequence (B2RXH2 1-337 limits assumed): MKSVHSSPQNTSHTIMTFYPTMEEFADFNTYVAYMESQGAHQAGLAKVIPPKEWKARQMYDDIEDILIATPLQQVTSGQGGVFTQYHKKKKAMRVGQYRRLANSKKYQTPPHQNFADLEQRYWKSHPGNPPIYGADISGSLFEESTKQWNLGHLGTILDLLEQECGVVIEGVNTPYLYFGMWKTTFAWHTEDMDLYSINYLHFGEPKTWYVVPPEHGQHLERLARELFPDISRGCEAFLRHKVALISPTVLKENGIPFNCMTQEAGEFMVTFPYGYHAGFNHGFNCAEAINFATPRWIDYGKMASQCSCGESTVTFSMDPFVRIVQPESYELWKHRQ
Epigenetic reg: regulators of epigenetic silencing causing reporter derepression in mouse cells. murine LDR cells, GFP reporter derepression, 30 h. Potency, µM (series often up to 53.9 µM), inactives show at the highest dose GFP activation, most hits filed as activators. 280,000 tested, 0.2% active. AID 1865; further: % of control where 0% means no effect; nearly all actives have a fitted effect of over 60% in size
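Murine LDR cells bearing a silenced CMV-driven GFP reporter were exposed to compound for 30 h at 37 C. After PBS washes, GFP-positive cells (20-120 um objects) counted by laser-scanning microplate cytometry.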
IMPase Li cell: IMPase inhibition in cells with lithium potentiation; Potency, µM (series often up to 59.4 µM), without a hit: at the top dose activity, negative = IMPase inhibition, most hits filed as inhibitors; 210,000 tested, 0.35% active; AID 1457; CHO-M1 cells, IP1 TR-FRET (IP-One), carbachol + lithium;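 further: IP1 builds up when IMPase is blocked and the TR-FRET signal falls; plate controls were basal vehicle for no effect and high inhibitor control for full effect; nearly all actives have a fitted effect of over 50% in size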
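CHO cells stably expressing M1 receptor (2000/well) were cultured 16–30 h, then exposed to compounds with a small lithium addition for 30 min at 37C. IP1 was measured by TR-FRET competition; AC50 from Hill fits.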
Numbers without * were called inactive; ? = inconclusive; nt = no result given; [ ] = another dose, or the depositor's remark. Unless noted, the call rests on the fitted dose curve; in most records, active means well fitted curve in the direction sought with a large enough effect; inconclusive means small, poorly fitted or top-dose-only effect, or another doubt; inactive means no such curve, though single readings can be large; an effect the other way counts as inactive or inconclusive. Potency means the concentration at half of the fitted maximal effect.

SMILES	NPSR antag	Sfp inh	KAT2A inh	KDM4E inh	Epigenetic reg	IMPase Li cell
Cc1ccc(C(=O)N/C(=C\c2ccc(-c3ccccc3[N+](=O)[O-])o2)C(=O)NCCCN(C)C)cc1	nt	-11.0%	6.5%	nt	nt	nt
Clc1ccc(C2=C3CCCCn4c(-c5ccccc5)c[n+](c43)C2)cc1	?	79.4µM*	-21.9%	?	1.2%	17.7%[38.3 µM]
c1ccc2c[n+](CCCC[n+]3ccc4ccccc4c3)ccc2c1	nt	nt	nt	nt	nt	11.7%
CCOC(=O)c1c(NC(=O)CSc2nnnn2-c2ccc(OC)cc2)sc(C)c1C	-23.3%[46.1 µM]	5.01µM*	?	-2.4%	0.1%	37.5%[38.3 µM]
COc1ccc2c(c1)C(=O)[C@H](OC(=O)N[C@H](C)C1CCCCC1)[C@@H](c1ccc(OC)c(Br)c1)O2	nt	0.0%	nt	-26.7%	0.0%	8.4%
O=c1c2cc(F)ccc2sn1-c1ccccc1	nt	nt	1.12µM*	nt	nt	nt
CC1(C)[C@@H]2CC[C@@](C)(C2)[C@H]1OC(=O)c1ccccc1C(=O)O	nt	nt	nt	nt	nt	0.5%
Nc1ccccc1NC(=O)c1ccc(CNC(=O)OCc2cccnc2)cc1	nt	9.4%	0.0%	nt	nt	nt
COc1ccc(C2c3c(ncn(CCCN4CCOCC4)c3=N)Oc3ccc4ccccc4c32)cc1OC (stereo unspecified)	10µM*	-0.4%	-2.9%	-5.2%	7.3%	nt
CC(=O)N[C@H](Cc1ccc(O)cc1)C(=O)O	nt	nt	nt	nt	nt	-6.0%
C=CCC(Nc1ccc(OC)cc1)(C(=O)OCC)c1ccccc1 (stereo unspecified)	nt	8.8%	nt	0.5%	-1.1%	2.7%
c1cn2cc(-c3ccc4c(c3)OCO4)nc2s1	-6.2%[46.1 µM]	31.6µM*	-3.4%	0.5%	1.7%	-2.6%[38.3 µM]
Cc1ccc(-c2nc3ccccc3[nH]2)cc1NC(=O)/C=C/c1ccco1	-6.2%[46.1 µM]	50.1µM*	-3.7%	?	1.8%	2.6%[38.3 µM]
O=S(=O)(Nc1nccs1)c1cnc(Cl)c(Br)c1	0.6%	50.1µM*	-2.4%	-6.0%	0.0%	-1.1%
CC(=O)[C@@H]1[C@H]2[C@H](C(=O)[C@H]3OC[C@@H]2O3)[C@H]2C=Cc3ccccc3N21	nt	44.7µM*	nt	12.6µM*	3.0%	351.9%
CC1=NNC(=O)/C1=C\c1cn(-c2ccccc2)nc1-c1cccs1	10µM*	31.6µM*	-6.8%	-12.5%	2.3%	20.1%
COc1ccccc1CNC(=O)c1cccc(-c2ccccc2OC)n1	nt	15.2%	-13.7%[88.6 µM]	nt	-1.2%	6.9%
COC(=O)c1ccc(OCC(O)Cn2cnc3cc(C)c(C)cc32)cc1 (stereo unspecified)	nt	nt	-1.8%	nt	1.2%	nt
CCn1c(SCC(=O)NCCc2ccccc2)nc2sc3c(c2c1=O)CCN(C)C3	0.5%	4.5%	-2.2%	?	1.1%	nt
Cc1ccc(-c2nc3ncccn3c2Nc2ccc3c(c2)OCCO3)o1	-25.8%[46.1 µM]	44.7µM*	-0.9%	-8.9%	-2.9%	42.5%[38.3 µM]
C[C@H]1Cc2c(COc3ccccc3)nc3c(c2CO1)CN(S(=O)(=O)c1ccc(C#N)cc1)CC3	nt	8.2%	nt	-1.3%[11.4 µM]	nt	8.3%
CCCCC(=O)Nc1ccc2nc(SCC(=O)N3CCc4ccccc43)sc2c1	nt	nt	-11.0%	nt	-1.6%	nt
Cc1ccc(NC(=S)NNC(=S)Nc2ccc(C)cc2C)cc1	26.2%	12.6µM*	0.0%	-8.2%	-8.2%	16.6%
Brc1ccc(-c2nc3ncccn3c2Nc2ccc3c(c2)OCCO3)o1	-17.9%[46.1 µM]	-20.5%	-5.5%	-0.2%	-2.6%	29.5%[38.3 µM]
COc1ccc(N=C2NN=C(c3c(C)[nH]c4ccccc34)CS2)cc1	-18.3%	35.5µM*	3.3%	?	1.0%	10.2%
SMILES	NPSR antag	Sfp inh	KAT2A inh	KDM4E inh	Epigenetic reg	IMPase Li cell
COC/C=C/C1=CC2=CC(=O)C(C)(OC(=O)c3cccs3)C(=O)C2=CO1 (stereo unspecified)	nt	-8.4%	nt	3.2%	-0.3%	19.4%
CCOC(=O)c1c(NC(C)=O)sc2c1CCC(C=O)=C2Sc1ccccc1	?	50.1µM*	-4.5%	-7.4%	?	49.8%[38.3 µM]
Cc1nc(CCNC(=O)CC2C(=O)NCCN2Cc2ccc(F)cc2)sc1C (stereo unspecified)	-5.3%	31.6µM*	-0.6%	-17.5%	-8.5%	-2.3%
CCN(CC)c1ccc(N=Cc2ccc(N(CC)CC)cc2O)cc1	-14.9%[46.1 µM]	?	-23.2%	?	0.0%	32.7%[38.3 µM]
Clc1cccc(N/N=C/c2ccc(N3CCOCC3)s2)c1	-25.4%	?	-10.4%	11.2µM*	1.1%	6.0%
CCOc1ccc(-n2c(SCC(=O)NCc3ccco3)nnc2-c2c[nH]c3ccccc23)cc1	12.6µM*	14.6%	-5.0%	-5.4%	-0.8%	23.1%[38.3 µM]
CCCCCCC1=Cc2cc(OC)c(OC)cc2C(C(C(C)=O)C(=O)OC)O1 (stereo unspecified)	nt	12.6%	nt	nt	1.1%[10.1 µM]	nt
CO[C@H]1OC2O[C@@]3(C)CC[C@H]4[C@H](C)CC[C@@H]([C@H]1C)[C@@]24OO3 (stereo partly specified)	nt	21.3%	10.2%	nt	nt	nt
O=C(O)c1cccc2c1-c1ccccc1/C2=N\Nc1ccccc1	nt	12.6µM*	0.8%	nt	nt	nt
N#CC1=C2SCN(c3ccc(F)cc3)CN2C(=O)CC1c1cccc(F)c1 (stereo unspecified)	-3.1%[46.1 µM]	1.41µM*	-19.3%	22.4µM*	1.0%	?
CCCOc1ccc(C(=O)NC(=S)NNC(=O)c2c(-c3ccccc3)noc2C)cc1	40.7%	11.8%	-12.1%	11.2µM*	-1.0%	nt
C=CCOC(=O)C1=C(C)NC(SCC)=C(C#N)C1c1ccc(Cl)cc1 (stereo unspecified)	10µM*	16.8%	-8.1%	?	0.8%	11.4%[38.3 µM]
COc1ccc(-c2cc(-c3cccs3)c(C#N)c(SCC(=O)NCc3ccccc3)n2)cc1	?	-3.4%	-2.7%	?	-3.2%	?
COc1ccc(SCC(CC(C)C)N2CCN(C)CCC2=O)cc1 (stereo unspecified)	nt	-2.2%	nt	nt	nt	nt
CC(=O)c1c(CC(=O)O)[nH]n(-c2nc3ccccc3s2)c1=O	-17.2%[46.1 µM]	8.0%	-18.1%	-1.4%	-0.4%	17.1%[38.3 µM]
COc1cccc(-n2c(SCc3cc(=O)oc4cc(O)c(O)cc34)nc3ccccc3c2=O)c1	-14.6%	-16.2%	?	12.6µM*	-1.5%	3.3%
CC(=O)c1ccc(NC(=S)Nc2cccc(S(=O)(=O)Nc3c(C)n(C)n(-c4ccccc4)c3=O)c2)cc1	8.8%	22.4µM*	-7.9%	-3.5%	-0.3%	5.4%
N#CC1=C(SCC(=O)Nc2ccc(C(=O)O)cc2)NC(=O)CC1c1ccco1 (stereo unspecified)	-18.9%	31.6µM*	?	6.1%	1.1%	nt
COc1cccc(=O)c2c(C)n(CC(=O)c3ccccc3)c(C)c12	-18.9%	44.7µM*	?	-11.2%	-1.7%	12.3%
